TDP1 inh – blocks human tyrosyl-DNA phosphodiesterase 1; Q9NUW8; recombinant TDP1, AlphaScreen DNA substrate cleavage; Potency, µM (doses to about 130 µM), for inactives: at the top dose activity change, negative = inhibition, most hits filed as inhibitors; 0.28% of 350,000 active; note: nearly all actives have a fitted effect of over 40% in size
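Enzyme-compound mixtures sat 15 min at room temperature, followed by a 5 min reaction with 15 nM final substrate and 10 min with AlphaScreen beads. Recombinant human Tdp1 was used at 1 nM final.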
TDP1 cell CPT – growth inhibition of DT40 Tdp1-/-;hTDP1 cells with camptothecin (screen for TDP1 inhibitors); chicken DT40 Tdp1-/-;hTDP1 cells + 20 nM CPT, ATP luminescence, 48 h; Potency, µM (top dose mostly 46.2 µM), without a hit: at the top dose activity change, negative = growth inhibition, usual class: inhibitors; 12% of 420,000 active; AID 686979; note: nearly all actives have a fitted effect of over 55% in size
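Chicken DT40 Tdp1-/- cells complemented with human TDP1, 400 cells/well, exposed to compounds plus 20 nM camptothecin for at least 48 h at 37 C; viability read as ATP content by CellTiter-Glo luminescence.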
GCN5L2 inh – inhibitors of human GCN5L2 histone acetyltransferase. Q92830. GCN5L2 HAT assay, ThioGlo1 CoA-SH fluorescence. Potency, µM (doses to about 58.9 µM), for the others: at the highest dose activity change, negative = inhibition, hits mostly inhibitors. 0.21% of 390,000 active. AID 504327
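Compounds, pin-transferred from DMSO stocks, meet 20nM GCN5L2 for 15 min before the reaction begins with H3(1-25) peptide (75uM) and acetyl-CoA (70uM). Thiol-reactive ThioGlo1 reports CoA release over 20 min at room temperature.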
DT40 TDP1 no CPT – qHTS for Inhibitors of human tyrosyl-DNA phosphodiesterase 1 (TDP1): qHTS in cells in absence of CPT | 15% of 420,000 active | Potency, µM (titrated, usually from 46.2 µM), for the others: top-dose activity change, negative = growth inhibition, most hits filed as inhibitors | AID 686978, 2013 | DT40 Tdp1-/- hTDP1 cells, no CPT, ATP luminescence, 48 h; note: nearly all actives have a fitted effect of over 55% in size
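Growth kinetics read by CellTiter-Glo luminescence after ≥48 hr at 37 °C. Cells: DT40 Tdp1-/- stably carrying human TDP1, 400 per well, compound exposure in the absence of CPT (DMSO vehicle).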
VDR inhibitor – inhibitors of human vitamin D receptor; P11473; VDR-SRC2-3 peptide fluorescence polarization, 2 h; Potency, µM, without a hit: max response, negative = inhibition, hits mostly inhibitors; 0.93% of 400,000 active; AID 504847
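Reagent solutions, kept cold and dark, are dispensed first; compounds are then pinned in at 23 nl, plates briefly spun, and incubated 2 h at ambient temperature. Inhibition of VDR–SRC2-3 peptide binding is read by fluorescence polarization.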
PLK1 PBD inh – inhibitors of human PLK1 polo-box domain binding | P53350 | Plk1 PBD binding of FITC phosphopeptide, fluorescence polarization | Potency, µM, for the others: max response, negative = inhibition, most hits filed as inhibitors | 2.8% of 360,000 active; note: series mostly up to about 57 µM; nearly all actives have a fitted effect of over 65% in size
Target sequence (P53350 whole entry, looked up, the tested form may be a part): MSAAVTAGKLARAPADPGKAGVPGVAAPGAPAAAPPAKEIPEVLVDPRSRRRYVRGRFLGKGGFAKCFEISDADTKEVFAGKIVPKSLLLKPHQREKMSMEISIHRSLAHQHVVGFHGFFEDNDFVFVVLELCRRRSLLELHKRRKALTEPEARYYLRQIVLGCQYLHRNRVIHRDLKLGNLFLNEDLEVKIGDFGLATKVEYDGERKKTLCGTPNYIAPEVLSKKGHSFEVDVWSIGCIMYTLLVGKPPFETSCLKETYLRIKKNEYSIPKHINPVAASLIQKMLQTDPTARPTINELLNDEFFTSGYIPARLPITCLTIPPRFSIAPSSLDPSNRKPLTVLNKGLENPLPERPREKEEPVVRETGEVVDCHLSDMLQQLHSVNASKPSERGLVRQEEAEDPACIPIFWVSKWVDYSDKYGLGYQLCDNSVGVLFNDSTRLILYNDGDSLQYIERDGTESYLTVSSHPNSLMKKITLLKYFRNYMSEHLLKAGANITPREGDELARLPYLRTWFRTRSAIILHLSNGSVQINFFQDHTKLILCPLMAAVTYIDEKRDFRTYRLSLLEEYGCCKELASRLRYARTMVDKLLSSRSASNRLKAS
* hit, by the source's call; ? = inconclusive; / = not tested or not shown; [ ] = dose if it differs, or a comment. Rows were chosen to be rich in hits. Some 18% of all compounds tested hit in one or more screens of this group. Calls come from the whole dose curve; as a rule, active = well fitted curve in the direction sought with a large enough effect; inconclusive = small, poorly fitted or top-dose-only effect, or another doubt; inactive = no such curve, though single readings can be large; an effect the other way counts as inactive or inconclusive. % is set by controls: 0 for no effect and ±100 for the full control effect; potency is the fitted concentration of half-maximal effect.

SMILES	TDP1 inh	TDP1 cell CPT	GCN5L2 inh	DT40 TDP1 no CPT	VDR inhibitor	PLK1 PBD inh
CCC(C(=O)Nc1ccc(OC)c(Cl)c1)c1ccccc1 (stereo not drawn)	4%	4%	0%	-7%	3%	-4%
Cc1ccc(NC(=O)CSc2nncn2C)c(C)c1	6%	-22%	-6%	-15%	-12%	/
COc1cccc(NC(=O)Nc2nc(SC)ns2)c1	4%	9.2µM*	-2%	?	13%	-4%
Cc1ccccc1OC1(C)CCN(Cc2ccc3ccccc3c2)C1 (stereo not drawn)	/	?	/	16µM*	/	-5%
CC(=C/c1ccccc1)/C=N/NC(=O)c1cnccn1	1%	-22%	-6%[0.501 µM]	-1%	-3%	-1%
Nc1nc2ccccc2n1/N=C/c1cccnc1	/	-5%	/	-15%	?	2%
CCOc1ccc(S(=O)(=O)N(C(=O)c2ccncc2)c2ccc3oc(C)c(C(=O)OC)c3c2)cc1	/	1µM*	-18%	0.92µM*	-16%	/
Cn1ccc2c(N3CCCCCCC3)cc3c(c21)C1CCC3O1 (stereo not drawn)	/	?	/	21µM*	/	1%
COc1ccc(S(=O)(=O)N2CCCCCC2)cc1N(C)S(=O)(=O)c1ccccc1	0%	?	-4%	23µM*	-13%	-1%
CC(C)C(NS(=O)(=O)c1ccc2c(c1)oc(=O)n2C)C(=O)NCCc1ccc(Cl)cc1 (stereo not drawn)	3%	-6%	-3%	-15%	0%	/
Nc1nc(Sc2ccc(C(F)(F)F)cc2[N+](=O)[O-])n[nH]1	4%	-26%	-4%	-18%	14%	-6%
C/C=C\C=C/C(=O)Nc1cccc(C2=NOC3(C2)C[C@@H](C(N)=O)N(C(=O)/C=C/CC)C3)c1 (stereo partly drawn)	5%	7%	-10%	21%	-21%	?
Cc1cc(C)c(S(=O)(=O)N2CCN(c3nc4c(c(=O)n(C)c(=O)n4C)n3C)CC2)c(C)c1	6%	/	-1%	/	/	/
O=C(NCC1CCCO1)C(c1cccs1)N(Cc1cccs1)C(=O)Cn1nnc(-c2cccs2)n1 (stereo not drawn)	2%	16µM*	-5%	18µM*	7%	0%
COCc1c(C(=O)N2CCN(C3CCCC3)CC2)cnn1-c1nccc(-c2cc(C)sc2C)n1	/	5%[9.04 µM]	/	-17%	/	/
COc1ccccc1NC(=O)c1sc2nc(-c3ccco3)ccc2c1N	0%	-16%	?	?	-21%	?
COc1ccc(/C=C/c2nc3ccccc3n2C)cc1	5%	9.2µM*	-14%	8.2µM*	5%	-7%
CCC1=Nc2cc(C(=O)NCCN3CCOCC3)ccc2Sc2ccc(C)cc21	7%	-10%	-5%	0%	0%	-5%
CCSc1nnc(NC(=O)NCC(F)(F)F)s1	2%	-15%	-3%	-24%	3%	-7%
CCOC(=O)C1=C(C)N=c2s/c(=C/c3ccc(OCC(=O)O)cc3)c(=O)n2C1c1ccc(F)cc1 (stereo not drawn)	/	-4%	-21%	-4%	71µM*	?
CCOC(=O)c1cc(C#N)c(N2CCOCC2)nc1-c1ccccc1	-5%	-6%	-16%	?	-6%	-21%
COc1ccc(NC(=O)CCCCC#Cc2ccccc2)cc1	9%	?	/	15µM*	-21%	-3%
O=C1N[C@@H](Cc2cn(S(=O)(=O)c3ccc([N+](=O)[O-])cc3)c3ccccc23)C(=O)N[C@H]1Cc1ccccc1	/	21µM*	/	?	-7%	-16%
